Screening data (PubChem)
BJeLR viability: BJeLR cell viability loss; 300,000 compounds, 0.17% hits; inhibition, % (test concentration not listed); BJeLR (HRASV12) viability, CellTiter-Glo ATP luminescence, 48 h; in the data active = inhibition above about 50%
RecA splice inh: blocks M. tuberculosis RecA intein splicing | cell-free RecA intein splicing, fluorescence | inhibition, % (no concentration beside the values) | 290,000 compounds, 0.75% hits; in the data active = inhibition above about 30%;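 also: 0% = vehicle wells and 100% = reference inhibitor control wells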
Mtb FBA inh: inhibits M. tuberculosis FBA enzyme; P9WQA3; purified M. tuberculosis FBA, fluorescence read-out; inhibition, % at 1 µM; 360,000 compounds, 2.3% hits; AID 588726; in the data active = inhibition above about 27%;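 also: 0% = vehicle and 100% = reference inhibitor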
GDH-TPI inh: GDH-TPI coupled enzyme inhibition counter-screen | GDH-TPI coupled enzyme counterscreen, NADH absorbance | AID 588335 | 360,000 compounds, 1.2% hits | inhibition, % at 4.8 µM; in the data active = inhibition above about 30%;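 also: 0% = DMSO wells and 100% = wells lacking the enzyme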
PrPC TRFRET: reduces human prion protein on the cell surface; P04156; cell surface PrPC, TR-FRET read-out; inhibition, % at 13.8 µM; 370,000 compounds, 0.43% hits; AID 720596; in the data active = inhibition above about 24%; also: 0% = median of the test wells and 100% = reference compound wells
* hit, by the source's call; i = inactive; . = not tested or not shown; + = active, no number. Hits are enriched below; roughly 4.2% of the tested compounds scored in any of these assays.

SMILES | BJeLR viability | RecA splice inh | Mtb FBA inh | GDH-TPI inh | PrPC TRFRET
COc1ccccc1NC(=O)Cn1c2ccc(F)cc2c2nc3n(c(=O)c21)CCS3 | -5 | 0 | 9 | 18 | 6
Cc1ccc(CN2CCCCC(NC(=O)c3ccc(F)c(F)c3)C2=O)cc1 (centres undefined) | . | . | . | . | -6
CCS(=O)(=O)C1=NN2C(=N)/C(=C\c3ccc(OC(=O)c4ccco4)cc3)C(=O)N=C2S1 | 1 | 33* | 1 | 22 | -2
CCC(=O)Nc1nc2ccc(NC(C)=O)cc2s1 | 5 | . | -4 | 1 | -3
CCOC(=O)CN1N=C(/C=C/c2ccccc2)CCC1=O | -5 | 2 | 5 | 17 | 5
COc1cccc(N2CCN(CC(=O)NCc3ccc(F)cc3)CC2)c1 | . | . | . | . | 1
COc1ccc(CNC(=O)c2cnc3cc(C)ccn3c2=O)cc1 | 9 | -3 | 5 | 7 | -2
COc1ccc(Nc2nnc(SCC(=O)c3cc4ccccc4o3)s2)cc1 | 8 | -6 | 3 | 37* | 2
Cc1ccc(S(=O)(=O)c2ccc([N+](=O)[O-])o2)cc1 | . | . | 0 | -8 | 82*
CCOC(=O)/C(C#N)=C1/C=CN(Cc2ccccc2)C=N1 | 7 | -2 | -3 | 48* | 19
Cc1cc(C)cc(C(=O)OCCN(C)C2CN(Cc3cn(Cc4ccccc4C(F)(F)F)nn3)S(=O)(=O)C2)c1 (centres undefined) | . | . | . | . | -4
CCOc1ccc(CC(=O)Nc2ccc(NC(=O)c3ccco3)cc2)cc1OCC | 82* | 5 | -1 | 3 | 6
CCN(CC)C(=O)COc1ccc(-c2nnc(Nc3ccc(OC)c(C(=O)NC)c3)c3ccccc23)cc1 | 3 | 10 | 0 | 46* | -22
COC(=O)CSc1nc2cc(OC)ccc2cc1C#N | -5 | 5 | 8 | 7 | -6
CC(=O)NC1(C(F)(F)F)C(=O)Nc2c1c(=O)[nH]c(=O)n2Cc1ccco1 (centres undefined) | -6 | . | 3 | -1 | 5
Cc1ccc(-n2c(SCC(=O)Nc3ccc(S(=O)(=O)Nc4cc(C)nc(C)n4)cc3)nnc2-c2ccc(C(C)(C)C)cc2)cc1 | . | . | . | . | 0
COCCOC(=O)c1c(N)n(CCCN2CCOCC2)c2nc3ccccc3nc12 | -14 | -65 | 166* | 15 | -3
Clc1ccccc1-c1nn2c(-c3cc(-c4ccccc4)n[nH]3)nnc2s1 | . | . | . | . | 7
O=S1(=O)c2ccc(N3CCCC3)cc2Oc2ccccc2CN1Cc1cn(Cc2cccc(C(F)(F)F)c2)nn1 | . | . | . | . | 5
CCCOc1ccc2c(C)c(CC(=O)OC)c(=O)oc2c1 | 4 | -4 | 121* | 24 | 3
COCCOC(=O)C1=C(C)NC2(O)c3ccccc3C(=O)C12O (centres undefined) | -8 | 12 | -2 | -8 | 1
Cc1ccc2ncc(NC(=O)c3ccc(F)cc3)c(=O)n2c1 | 2 | 2 | -1 | 33* | -6
COc1ccccc1-n1c(O)c(C=Nc2c(C)n(C)n(-c3ccccc3)c2=O)c(=O)[nH]c1=O | 10 | -3 | -6 | 37* | -6
O=C(NCCCN1CCN(c2ccc(F)cc2)CC1)NCc1ccccc1 | . | . | . | . | 6
COC(=O)c1cc2c(=O)n3ccccc3nc2n(Cc2cccnc2)c1=N | -6 | -141 | . | . | .
SMILES | BJeLR viability | RecA splice inh | Mtb FBA inh | GDH-TPI inh | PrPC TRFRET
CCc1cc(C(=O)Cc2nc3ccccc3[nH]2)c(O)cc1O | -3 | -1 | 10 | 39* | -2
Cc1c(C(=O)C(=O)N2CCC3(CC2)OCCO3)c2ccccc2n1C | 6 | 4 | 2 | 46* | 3
COCCCN=Cc1c(O)[nH]c(=S)[nH]c1=O | 2 | -2 | 0 | 33* | -5
CN(C)c1ccc(/C=N/n2c(C3CCCCC3)n[nH]c2=S)cc1 | 13 | 0 | 1 | 36* | -4
COc1ccc(/C=N/N(C)c2cc(=O)n(C)c(=O)[nH]2)cc1OC | -2 | 10 | -2 | 46* | 1
CC(C)(C)OC(=O)NC(Cc1ccccc1)C1CC(C#N)C(=O)O1 (centres undefined) | . | . | . | . | -1
CC12CCC(C(=O)N(CSC(=S)N/N=C\c3ccccc3Cl)C1=O)C2(C)C (centres undefined) | -8 | -6 | 1 | 25 | -3
CCOC(=O)N1CCC(NC(=O)CSCc2nc(-c3ccc(OC)c(OC)c3)oc2C)CC1 | -3 | 1 | 10 | 4 | -2
